PubChem BioAssay AID743255 (National Center for Advancing Translational Sciences (NCATS), 2014)
The whole screen tested about 390,000 compounds, of which about 910 (0.23%) were called active. Inconclusive results (about 5%) are left out. Calls follow the shape of the dose curve; as a rule, active = well fitted inhibition curve with a large enough effect; inconclusive = small, poorly fitted or top-dose-only effect; inactive = no such curve, though single readings can be large or run the other way. This excerpt belongs to a sample that is enriched for actives.

These compounds were tested against Ubiquitin carboxyl-terminal hydrolase 1 (Homo sapiens) (UniProt O94782) (assay: Inhibitors of USP1/UAF1: Primary Screen). Details: recombinant USP1/UAF1, Ub-Rhodamine cleavage fluorescence; series mostly up to 57.1 µM; activity change, negative = inhibition: at the top concentration.
Text: Deubiquitinating enzymes (DUBs) are a class of enzymes that can cleave isopeptide bond formed between the C-terminal carboxylate of ubiquitin and a lysine side-chain amino group on the target protein. Among them, ubiquitin specific proteases (USPs) constitute the largest DUB family. Human USPs are emerging as promising targets for pharmacological intervention because of their connection to a number of human diseases, including prostate, colon and breast cancer (1, 2), pediatric acute lymphoblastic leukemia (3), and familial cylindromatosis (4). The advantage of inhibiting USPs lies in the potential specificity of therapeutic intervention that can lead to better efficacy and reduce nonspecific side effects. In a collaboration between the University of Delaware and the NIH Chemical Genomics Center, a high-throughput screen assay was developed to screen for USP1/UAF1 inhibitors. This miniaturized assay has a fluorescent read-out and is used to screen the NIH Molecular Libraries Small Molecule Repository (MLSMR) in order to identify a small molecule that inhibits USP1. NIH Chemical Genomics Center [NCGC] NIH Molecular Libraries Probe Centers Network [MLPCN] MLPCN Grant: DA030552 Assay Submitter (PI): Zhihao Zhuang, University of Delaware 1. Priolo, C., et al. (2006) The isopeptidase USP2a protects human prostate cancer from apoptosis. Cancer Res 66, 8625-8632 2. Popov, N., et al. (2007) The ubiquitin-specific protease USP28 is required for MYC stability. Nat Cell Biol 9, 765-774 3. De Pitta, C., et al. (2005) A leukemia-enriched cDNA microarray platform identifies new transcripts with relevance to the biology of pediatric acute lymphoblastic leukemia. Haematologica 90, 890-898 4. Kovalenko, A., et al. (2003) The tumour suppressor CYLD negatively regulates NF-kappaB signalling by deubiquitination. Nature 424, 801-805
3 microliters of reagents (buffer in columns 3 and 4 as negative control and 1nM USP1/UAF1 complex in columns 1, 2, and 5-48) are dispensed into Greiner black solid bottom 1536-well assay plates. Compounds are then transferred via Kalypsys pin tool equipped with 1536-pin array (10nl slotted pins, V&P Scientific, San Diego, CA). Following an incubation step of 15 min at room temperature, 1ul of Ub-Rho substrate (150nM final concentration) is added to initiate the reaction. The plates are immediately centrifuged at 1000 rpm for 15 seconds, and subsequently transferred to a ViewLux high-throughput CCD imager (PerkinElmer) wherein kinetic measurements of fluorescence are acquired using 480 nm excitation/540 nm emission filter set (6 reads every 60 seconds, see Table 1). All reagents are diluted in an assay buffer consisting of 50mM HEPES (pH 7.8), 0.5mM EDTA, 0.1 mg/ml BSA, 1mM TCEP, and 0.01% Tween-20.
% is scaled to controls: 0 for no effect and ±100 for the full control effect; potency is read from the fitted curve at half-maximal effect.
Also: nearly all actives have a fitted effect of over 60% in size.

Ubiquitin carboxyl-terminal hydrolase 1 (Homo sapiens), sequence (O94782 whole entry, looked up): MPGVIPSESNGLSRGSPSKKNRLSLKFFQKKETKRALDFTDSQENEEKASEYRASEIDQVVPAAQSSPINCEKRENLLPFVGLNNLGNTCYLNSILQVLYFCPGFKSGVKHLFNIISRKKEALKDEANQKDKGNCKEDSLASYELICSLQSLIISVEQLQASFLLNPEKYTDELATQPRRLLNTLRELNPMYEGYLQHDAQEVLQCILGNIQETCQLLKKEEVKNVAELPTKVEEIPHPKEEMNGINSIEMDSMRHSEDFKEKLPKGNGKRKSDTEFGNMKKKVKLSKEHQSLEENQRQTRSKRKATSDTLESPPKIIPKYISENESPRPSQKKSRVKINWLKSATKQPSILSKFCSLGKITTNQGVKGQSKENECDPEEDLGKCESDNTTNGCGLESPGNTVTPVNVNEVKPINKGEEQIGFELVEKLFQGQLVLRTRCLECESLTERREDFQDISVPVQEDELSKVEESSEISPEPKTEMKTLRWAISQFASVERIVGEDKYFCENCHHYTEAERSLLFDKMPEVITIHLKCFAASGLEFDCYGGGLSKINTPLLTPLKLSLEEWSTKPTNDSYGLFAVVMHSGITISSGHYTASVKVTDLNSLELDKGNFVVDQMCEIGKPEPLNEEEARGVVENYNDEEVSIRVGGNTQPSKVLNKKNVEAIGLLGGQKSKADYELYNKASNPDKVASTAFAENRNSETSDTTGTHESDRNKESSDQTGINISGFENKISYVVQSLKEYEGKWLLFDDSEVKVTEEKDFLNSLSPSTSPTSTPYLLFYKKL

Activity change, negative = inhibition, inactive:
CCOC(=O)C1CCCN(C(=O)c2ccc3c(c2)sc2nc(-c4ccc(CC)cc4)cn23)C1 (configuration not stated) -7.16%, COCCCNC(=O)c1ccc(NC(=O)c2nsc3ccccc23)cc1 -13.5%, CCCN1CCc2nc(N3CCN(C)CC3)ncc2C1 1.13%, COc1ccc(OC)c2sc(N3CCN(C(=O)C4COc5ccccc5O4)CC3)nc12 (configuration not stated) -8.78%, CCOc1ccc(CCNC(=O)Cn2nc(CC)n3c(cc4sc(CC)cc43)c2=O)cc1OCC -31.2%, Cc1ccc(Cl)cc1N(C)C(=O)C1CCCN(c2ncnc3onc(-c4ccc(F)cc4)c23)C1 (configuration not stated) -14.7%, COCCNC(=O)c1cc(-c2cccc(Cl)c2)on1 -23.1%, CCOC(=O)CNC(=O)c1cc2c(=O)n3cccc(C)c3nc2s1 8.57%, Cc1ccc(OC(=O)CSc2nnc(-c3cccs3)o2)cc1 -10.2%, CN(C)S(=O)(=O)c1ccc(C(=O)N(Cc2cccnc2)c2nc3c(F)cc(F)cc3s2)cc1 -12.4%, COc1cc(OC)c(OC)cc1/C=C/c1nc2ccccc2c(=O)n1-c1ccc(Br)c(C)c1 -2.89%, CCN(Cc1ccccc1)C(=O)c1cn(-c2cccc(OC)c2)c(=O)c2ccccc12 -13.1%, CCC(C)N1C(=O)S/C(=C/c2ccc(Sc3nc4ccccc4[nH]3)o2)C1=O (configuration not stated) -9.54%, COc1ccccc1NC(=O)c1sc2nc(C)c(C(=O)Nc3ccc(Cl)cc3)c(-c3ccc(Br)cc3)c2c1N -11.8%, COc1ccc(-c2nc(Cn3c(=O)cc(C)c4c(C)nn(-c5ccccc5)c43)c(C)o2)c(OC)c1 -5.06%, C#CCOCCOCCOCCNc1nc(N2CCOCC2)nc(N2CCN(C(=O)[C@H](Cc3ccc(O)cc3)n3cc(CCO)nn3)CC2)n1 -26.5%, Cc1ccc(NC(=O)NC(C)c2c(-n3cccc3)sc(C)c2C)c(C)c1 (configuration not stated) -21.7%, Cc1ccc(-c2cnc(NCc3ccc(C(C)C)cc3)n2C)cc1 -27.3%, O=C(CSc1nccn1C1CCCC1)Nc1cc(C(F)(F)F)ccc1Cl -20.3%, COC(=O)CN1C(=O)CSc2ccc(S(=O)(=O)Nc3cc(C)ccc3C)cc21 -7.07%, CCS(=O)(=O)c1nc(S(=O)(=O)c2ccc(C)cc2)c(NCc2ccc(Cl)cc2)s1 1.22%, CCc1nc(-c2cc(S(=O)(=O)N3CCN(c4ccc(OC)cc4)CC3)ccc2OC)no1 -17.7%, Cc1cc(C)c(/C=C/c2onc(C)c2S(=O)(=O)N2CCC(C(=O)Nc3ccc(Cl)cc3C)CC2)c(C)c1 1.71%, CCOC(=O)c1c(NC(=O)/C=C/c2ccc(OC)cc2)sc2c1CCC(C)C2 (configuration not stated) 31.4%, Cc1ccccc1CNC(=O)CCc1cn(Cc2ccccc2C)c2ccccc12 -19.7%, CCOc1cc(C(=O)NCCc2csc3nc(-c4ccc(C)cc4)nn23)cc(OCC)c1OCC -9.17%, COc1ccccc1NC(=O)c1cc(S(=O)(=O)NCCc2ccccc2)ccc1F -29.6%, Cc1c(C(=O)N2CCCC2)oc2c1-c1nn(CC(=O)NCc3ccc(OC(C)C)cc3)cc1CC2 -23.5%, CCc1nc2cccnc2n1-c1ccc(CC(=O)Nc2c(C)cccc2C)cc1 16.9%, COc1ccc(-n2c(=O)c3c(c4cc(OC)ccc4n3C)n(Cc3cccc(C)c3)c2=O)cc1 -22.4%, COc1cccc(C(=O)Nc2ccc3oc(-c4ccc5ccccc5c4)nc3c2)c1 -16.5%, CCOc1ccc(CNC(=O)C2CCN(c3nnc(-n4cccc4CNc4ccc(C)cc4)s3)CC2)cc1OC 8.02%, COc1ccc(Cc2nc3ccc(C(=O)NCc4ccc(OC)cc4OC)cc3o2)cc1 -4.95%, O=C1OC(NC(=O)c2ccccc2)C(N2CCOCC2)=C1Cl (configuration not stated) -15.5%, CCOC(=O)c1c(NC(C)=O)c2c3c(sc2n1Cc1c(C)cc(C)cc1C)CCCC3 -23.7%, CCN(CC)CCNC(=O)Cn1ncc2c3ccccc3n(Cc3ccccc3C)c2c1=O -16.9%, Cc1ccc2onc(CC(=O)N3CCN(c4ccc(Cl)cc4)CC3)c2c1 -10.2%, CCOc1ccc(CCNC(=O)c2cc3c(=O)n(C)c4ccccc4c3n2C)cc1 -22.7%, Cc1cccc(N2CCN(C(=O)Cn3ncc4c5ccccc5n(C)c4c3=O)CC2C)c1 (configuration not stated) -14.7%, CCc1ccccc1NC(=O)c1ccc(F)c(S(=O)(=O)NC2CCCCCC2)c1 -12.3%, O=C(CCl)N(Cc1cccc([N+](=O)[O-])c1)c1cccc(Cl)c1 -2.98%, Cc1ccc(CCNC(=O)c2nnc(Cc3cccc(F)c3)o2)cc1 -24.8%, Cc1ccc(Cl)cc1N1CCN(C(=O)c2cccn3c(=O)c4cc(Cl)ccc4nc23)CC1 -23.4%, COC(=O)c1ccc(NC(=O)c2cc(S(=O)(=O)N3CCC(C)CC3)cn2C)cc1 -7.47%, COc1ccc(C(=O)c2oc3ccccc3c2NC(=O)COc2cccc(C)c2)cc1 6.34%, O=C(Cn1cnc2c(oc3ccccc32)c1=O)Nc1ccc(OC(F)(F)F)cc1 -19.8%, CCSc1nnc(NC(=O)c2cc(=O)c3cc(C)c(C)cc3o2)s1 3.51%, CCN(CC)c1ccc(NC(=O)CN2C(=O)c3cccnc3Oc3ccc(Cl)cc32)c(C)c1 -7.26%, Cc1ccc(-c2nnc(Nc3ccc(OCC(N)=O)cc3)c3ccccc23)cc1S(=O)(=O)NCC1CCCO1 (configuration not stated) -23.5%

Potency, active:
Oc1ccc2ccc3cccc[n+]3c2c1 28.2 µM, O=C(/C=C(O)/C=C/c1ccc(O)cc1)/C=C/c1ccc(O)cc1 28.2 µM, C[n+]1ccc(/C=C/c2c[nH]c3ccccc23)cc1 28.2 µM, Cc1ccc(S(=O)(=O)/N=C2\C=C(NS(=O)(=O)c3ccc(C)cc3)C(=O)c3ccccc32)cc1 20 µM, CCN(CC)CCCC(C)n1c2nc(=O)[nH]c(=O)c-2nc2cc(Cl)ccc21 (configuration not stated) 25.1 µM, CN1C(=O)c2cccc3c(N)ccc(c23)C1=O 4.47 µM, O=C(O)C(c1ccccc1)N1C(=O)/C(=C\c2ccc(-c3cccc(Cl)c3)o2)SC1=S (configuration not stated) 35.5 µM, O=C1Nc2ccc([N+](=O)[O-])cc2C1=Nc1cccc(CO)c1 25.1 µM
